Measured potencies and affinities stand elsewhere. Results filed as inconclusive are left out. Unmarked numbers belong to inactive results.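 How the source made its calls: active means luminescence drop in HepG2 cells whose fitted half-effect dose is at most twice the top valid dose; inconclusive means flat curve with 30 to 70% signal loss, or unreliable fit; inactive means the rest.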
Experiment: cytotoxicity in HepG2 cells, dose response, cytotoxicity control, cell-based, plate reader, dry powder (AID 651947)
Details: HepG2 viability, ATP luminescence (CellTiter-Glo), 48 h, active compounds read low; at 26 µM unless noted

SMILES	max activity
Clc1ccc(-c2nnc(SCc3ccccc3)o2)cc1	-50.8%
COc1ccc(CSc2nnc(-c3ccccc3)o2)cc1	-24.9% [at 0.195 µM]
c1ccc(CSc2nnc(-c3ccccc3)o2)cc1	-12.1% [at 1.6 µM]

Reference: PubChem BioAssay AID651947 (Broad Institute, 2012)
